In PubChem BioAssay (NCI):
The panel holds about 79,000 compounds, 15% with a hit somewhere; the sample as a whole holds those more often. Values without a mark were called inactive. The source made the active and inactive calls. Cut-off read from the data, not from the text of the source: active = growth inhibition above about 70%; inactive = the rest.

Columns and labels:
[1] = NCI Yeast Anticancer Drug Screen. Data for the rad50 strain (AID 155);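 note: 0% = growth of vehicle-only cultures of the same strain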; conditions: S. cerevisiae rad50 strain growth inhibition; at 50.0 µM; stronger effect = higher value
In short: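 Inhibition values express reduced yeast growth in compound-treated cultures relative to vehicle-treated controls.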

[2] = NCI Yeast Anticancer Drug Screen. Data for the mec2-1 strain (AID 157); conditions: S. cerevisiae mec2-1 strain, at 50.0 µM, stronger effect = higher value
In short: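 Growth inhibition is read against vehicle-treated controls after compound exposure of the mec2-1 yeast strain, which is defective in DNA damage repair or cell cycle control.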

[3] = NCI Yeast Anticancer Drug Screen. Data for the sgs1 mgt1 strain (AID 161);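 note: 0% = growth of cultures given vehicle only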; conditions: S. cerevisiae sgs1 mgt1 strain, at 50.0 µM, stronger effect = higher value
In short: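 Growth of a repair-deficient yeast mutant was monitored after compound treatment and expressed as inhibition relative to vehicle-treated cultures.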

[4] = NCI Yeast Anticancer Drug Screen. Data for the cln2 rad14 strain (AID 165);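 note: 0% = growth equal to vehicle treated cultures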; conditions: S. cerevisiae cln2 rad14 strain, at 50.0 µM, stronger effect = higher value
In short: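 Growth inhibition, relative to vehicle-treated controls, is the read-out. The test organism is a yeast strain with defined genetic alterations, cln2 rad14.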

[5] = NCI Yeast Anticancer Drug Screen. Data for the bub3 strain (AID 167); conditions: S. cerevisiae bub3 mutant strain, at 50.0 µM, stronger effect = higher value
In short: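 Steps: expose the mutant yeast strain to compound; grow alongside vehicle-treated cultures; measure growth; express inhibition against the vehicle cultures.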

[6] = NCI Yeast Anticancer Drug Screen. Data for the mlh1 rad18 strain (AID 175); conditions: S. cerevisiae mlh1 rad18 strain growth inhibition; at 50.0 µM; stronger effect = higher value
In short: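 Cells of a genetically altered yeast strain, deficient in DNA damage repair, were treated with compound. Their growth was then compared with that of vehicle-treated cultures to give inhibition.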

SMILES | growth inhibition [1] | growth inhibition [2] | growth inhibition [3] | growth inhibition [4] | growth inhibition [5] | growth inhibition [6]
Nc1[nH]n(-c2ccccc2)c(=O)c1/C=N/C(=S)NC1CCCCC1 | -79% | -43.7% | -61% | -63.2% | -47.8% | -67.9%
COC(=O)C1=C(C)N(NC(N)=O)C(C)(O)C12CCOC2=O (stereo unspecified) | -3.8% | -2.2% | 2.15% | -56.8% | -5.95% | -14.1%
CC1=CC(=O)N(NC(N)=O)C1=O | -11.4% | -2.9% | -9.5% | -27.9% | -16.4% | 2.15%
Cc1ccc(S(=O)(=O)NC(Cc2ccccc2)C(=O)NCc2cccnc2)cc1 (stereo unspecified) | 23.6% | -8.4% | 5.2% | 4.45% | -4.1% | 4.65%
CC(C)CC(NC(=O)c1cc([N+](=O)[O-])cc([N+](=O)[O-])c1)C(=O)O (stereo unspecified) | -2% | -2.7% | 16.1% | 8.5% | -41.2% | -5.5%
CSc1nc2cc(C)c(C)cc2[nH]1 | -5.1% | -3.1% | 27.8% | -25.5% | 15.1% | -6.85%
CC1=CC(=O)/C(=C/N2CCNC2=S)C(=O)O1 | -24.6% | -20.6% | 1.3% | 5.65% | -31.3% | 4.7%
O=C1OC(=O)c2c(Br)c(Br)c(Br)c(Br)c21 | 5.9% | 8.65% | -16.4% | -8.9% | -10.9% | 2.7%
CCCCCCCCCCCCCCCCN1C(=O)c2ccccc2S1(=O)=O | -14.7% | -15.8% | -10.5% | 32.5% | -2.2% | 5.1%
O=C(Nc1nc(=S)c2c(ncn2CCO)[nH]1)c1ccccc1 | 4.95% | -14% | 8.6% | 12.9% | 4.7% | -0.7%
CN(C)CCCOc1nc2c(c(=O)n(C)c(=O)n2C)n1C (tested in a mixture with another compound) | 0.9% | 8.9% | -19.9% | -9.35% | -18.9% | -7.15%
O=C(N/N=C1\CCc2ccccc2C1)N/N=C1\CCc2ccccc2C1 | 20.4% | 17.1% | 11.7% | -5.85% | -18.9% | 9.6%
c1ccc(-c2cc(CNc3nc4ccccc4s3)on2)cc1 | 19.9% | 10.7% | 9.1% | 5.45% | -4.55% | 9.75%
CC(=O)CC1CCc2ccc3ccccc3c2C1c1cccc2ccccc12 (stereo unspecified) | 2.35% | 8.2% | -6.85% | 26.4% | 2.4% | 25.4%
O=C(Nc1ccc(Cl)cc1)NS(=O)(=O)c1coc2ccccc2c1=O | 9.65% | 7.3% | -5.75% | 18.6% | 11.6% | 23.1%
C=C1C(=O)OC2C1C(OC(=O)/C(C)=C/C)CC1(C)C(=O)CCC(=C)C21 (stereo unspecified) | 38.3% | 47% | 52.8% | 44.1% | 52.8% | 63.6%
CC(C)(C)C1CC/C(=N\Nc2ccc([N+](=O)[O-])cc2[N+](=O)[O-])C(Cc2ccccc2)C1 (stereo unspecified) | 11.9% | 21.1% | 19.5% | -26.6% | 16.9% | 0%
CC(C)(O)/C=C\P(C)(=O)c1ccccc1 (stereo unspecified) | -30.9% | -21.9% | -4.7% | 9.85% | -32.5% | -31.4%
S=C1CC(c2ccccc2)Sc2cc(Cl)ccc2N1 (stereo unspecified) | -15.5% | -4.35% | 4.9% | 15.6% | -2.45% | -2.95%
Cc1ccc(OCC(=O)O)cc1C | -5.75% | -24.2% | -14.7% | 0.25% | -11.8% | -11.2%
COc1ccc(C2=C(Cl)c3cc(OC)c(OC)cc3C2=O)cc1OC | 0.75% | -7.1% | -7.05% | -18.9% | -9.85% | 2.4%

SMILES | growth inhibition [1] | growth inhibition [2] | growth inhibition [3] | growth inhibition [4] | growth inhibition [5] | growth inhibition [6]
Nc1c(Br)cc(Br)c2c1CCC2 | 10.6% | 5.9% | 10.6% | 1.4% | 8.8% | 15.8%
CCNC(=O)c1cc2ccccc2cc1O | 1.4% | -6.85% | -6.5% | -46% | -15.7% | 6.55%
C/C=N\n1c(C)c(C#N)c(C#N)c1N | 8.6% | 10.2% | -23.6% | -14.1% | -21.7% | -35.5%
Br | -11.7% | -33.1% | -54.9% | -20% | -30.6% | -44.1%
C=CCCCC(C#N)c1ccc2c(c1)OCO2 (stereo unspecified) | -3.25% | -14.2% | -4.85% | -82% | -40.6% | -15.2%
CC(C)(C)C(=O)Nc1ccccc1 | 37.7% | 17% | 0.2% | 1.55% | -12.4% | 23%
CNC(=O)N(Cl)c1ccc(Cl)cc1 | 5.45% | 12.9% | 1.9% | -26.6% | 7.45% | -0.25%
O=C(CN1CCOCC1)CC(O)(C(F)(F)F)C(F)(F)F | 0.35% | 2.05% | -1.65% | 7.1% | 1.85% | 72.7% (active)
COc1ccc([C@@]23Oc4cc(OC)cc(OC)c4[C@]2(O)[C@H](O)[C@H](C(=O)N(C)C)[C@H]3c2ccccc2)cc1 | 91.8% (active) | 93.5% (active) | 92.8% (active) | 91.5% (active) | 91.3% (active) | 91.1% (active)
O=C(O)Cc1c(O)ccc2ccccc12 | -32.7% | -16.3% | -34.5% | -29.8% | -38.6% | -3.7%
N#Cc1cnsc1 | -4.15% | 2.65% | 4.75% | 3.55% | 12.4% | -26.8%
COc1ccc([N+](=O)[O-])cc1NC(=O)c1ccc(Cl)cc1 | 12% | 29.7% | 35.6% | 16.9% | 28% | 34.8%
CCC(C)N(C(=O)C(C)Br)C(C)CC (stereo unspecified) | 2.95% | -9.4% | -19.2% | -39.2% | -10% | 5.9%
O=C1c2ccccc2C(=O)N1OCc1csc(-c2ccccc2)n1 | 5.5% | 6.25% | -4.2% | 5.25% | 0.95% | 27.4%
N#CCCNc1ccc2c(c1)Cc1ccccc1-2 | 1.65% | 3.4% | 18.6% | -14.2% | 12.4% | -27.5%
CCN(C(=S)Nc1cccc2ccccc12)c1ccccc1 | -4.05% | -11.3% | 11.7% | 2.4% | -3.65% | -7.9%
COc1ccc(C#CC(=O)O)c(OC)c1 | -3.15% | -2.1% | 22.9% | -30.6% | -5.45% | -9%
CCCOC(=O)CNC(=O)OC(C)(C)C | 17.6% | 14.8% | 1.15% | 0.55% | -4.95% | -4.35%
COC(=O)NCCCCl | 5.25% | -10.7% | 3.5% | -14.2% | -0.3% | 3.15%
O=C1/C(=C\c2ccccc2)Cc2cc3c(cc21)OCO3 | 6.1% | 1.85% | -3.55% | -15.9% | 8.95% | -6.45%
